Screening data (PubChem BioAssay)
An excerpt weighted towards active compounds, which were near 2.8% of everything screened.
POLB inh: inhibitors of human DNA polymerase beta; P06746; Potency, µM (doses to about 114 µM), inactives show top-dose activity change, negative = inhibition, usual class: inhibitors; AID 485314; 1.3% of 340,000 active; Pol beta primer extension/strand displacement, fluorescence kinetic; further: potency means the concentration at half of the fitted maximal effect; on the % scale 0 is the no-effect control and ±100 the full control effect
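Curves were derived by four-parameter Hill fits of normalized qHTS data. The kinetic fluorescent primer-extension read was taken at 0 and 10 min after 50 nM substrate, following a 15 min room-temperature preincubation of 10 nM enzyme with compounds.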
PI5P4Ka inh: PI5P4K alpha (human) kinase inhibition; P48426; PI5P4Kalpha enzyme, ADP-Glo luminescence, 60 min; stronger effect = lower value; max response, %; 1.2% of 330,000 active; active means max response of -50% or lower; inconclusive means between -30% and -50%; inactive means -30% or higher; further: value at the top dose of about 77 µM; on the % scale 0 is the no-effect control and ±100 the full control effect
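qHTS, 1536-well: enzyme/substrate mix, compound by pin tool, 5 microM ATP final; RT 60 min; ADP-Glo reagents 1 (45 min) then 2 (30 min); luminescence.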
WRN helicase inh: inhibitors of human WRN helicase. WRN helicase unwinding, fluorescent forked duplex, kinetic. Potency, µM (doses to about 114 µM), inactives show at the highest dose activity change, negative = inhibition, actives largely listed as inhibitors. 0.46% of 360,000 active. AID 651768; further: potency means the concentration at half of the fitted maximal effect; on the % scale 0 is the no-effect control and ±100 the full control effect; nearly all actives have a fitted effect of over 55% in size
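WRN at 20 nM final preincubated with compound 15 min at room temperature; reaction started with 100 nM fluorophore/quencher forked duplex oligonucleotide and 2 mM ATP final. Unwinding followed kinetically by red fluorescence (ex 525, em 598 nm).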
Pol iota inh: DNA polymerase iota (human) inhibition. Q9UNA4. Pol iota fluorescent replication assay, 10 min. Potency, µM (top dose mostly 115 µM), for inactives: at the top dose activity, negative = inhibition, usual class: inhibitors. 1% of 390,000 active; further: potency means the concentration at half of the fitted maximal effect
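Fluorescent replication assay read twice, at 0 min and 10 min after adding 50 nM (final) substrate. Enzyme (10 nM) and compounds were first incubated 15 min at room temperature; enzyme-free buffer wells were negative controls.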
Pol kappa inh: blocks human DNA polymerase kappa activity. 0.53% of 400,000 active. Potency, µM (doses to about 107 µM), without a hit: at the highest dose activity, negative = inhibition, hits mostly inhibitors. Q9UBT6. purified Pol kappa, fluorescent DNA synthesis assay, 10 min; further: potency means the concentration at half of the fitted maximal effect; on the % scale 0 is the no-effect control and ±100 the full control effect
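Activity was followed as the change in fluorescence between reads at 0 and 10 min after starting the reaction with 50 nM substrate. Beforehand, 10 nM polymerase had been preincubated with compound for 15 min at room temperature.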
POLH inh: DNA polymerase eta (human) inhibition; Q9Y253; recombinant Pol eta, fluorescent DNA replication assay; Potency, µM (titrated, usually from 114 µM), without a hit: at the highest dose activity change, negative = inhibition, hits mostly inhibitors; 1.2% of 390,000 active; AID 588591; further: potency means the concentration at half of the fitted maximal effect; on the % scale 0 is the no-effect control and ±100 the full control effect
Target sequence (Q9Y253 whole entry, looked up): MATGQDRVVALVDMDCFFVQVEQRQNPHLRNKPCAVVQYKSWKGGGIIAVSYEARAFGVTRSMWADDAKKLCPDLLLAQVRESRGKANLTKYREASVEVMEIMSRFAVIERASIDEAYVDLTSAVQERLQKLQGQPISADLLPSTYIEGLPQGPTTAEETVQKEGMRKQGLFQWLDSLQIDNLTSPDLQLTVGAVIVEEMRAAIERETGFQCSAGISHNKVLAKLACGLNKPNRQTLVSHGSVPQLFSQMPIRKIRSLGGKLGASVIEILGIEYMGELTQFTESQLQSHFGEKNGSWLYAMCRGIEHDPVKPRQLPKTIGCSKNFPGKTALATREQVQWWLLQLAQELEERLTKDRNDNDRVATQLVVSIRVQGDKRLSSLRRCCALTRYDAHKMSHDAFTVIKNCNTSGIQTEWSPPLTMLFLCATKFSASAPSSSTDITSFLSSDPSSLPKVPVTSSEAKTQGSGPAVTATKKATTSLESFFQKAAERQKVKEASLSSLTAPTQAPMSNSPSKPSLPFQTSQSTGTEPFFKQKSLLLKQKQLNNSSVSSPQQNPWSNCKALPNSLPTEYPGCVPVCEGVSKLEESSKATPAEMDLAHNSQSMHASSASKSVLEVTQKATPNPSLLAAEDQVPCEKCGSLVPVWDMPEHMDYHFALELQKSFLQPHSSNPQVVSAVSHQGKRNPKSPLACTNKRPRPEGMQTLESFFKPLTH
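Fluorescent replication assay: 50 nM final substrate added after a 15 min room-temperature compound preincubation with 10 nM enzyme. Signal taken at 0 min and again at 10 min.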
* marks the source's active call; other numbers are inactive results; ? = inconclusive; . = not tested or not shown; ! = not confirmed by another sample; [ ] = another dose, or the depositor's remark. Unless noted, the call rests on the fitted dose curve; in most records, active means well fitted curve in the direction sought with a large enough effect; inconclusive means small, poorly fitted or top-dose-only effect, or another doubt; inactive means no such curve, though single readings can be large; an effect the other way counts as inactive or inconclusive.

SMILES | POLB inh | PI5P4Ka inh | WRN helicase inh | Pol iota inh | Pol kappa inh | POLH inh
CCc1ccc(OCCCC(=O)Nc2ccc(S(=O)(=O)Nc3cc(C)nc(C)n3)cc2)cc1 | 32% | -4 | -7% | -8% | -2% | -15%
Cc1ccc(/C=C2\S/C(=N/S(=O)(=O)c3cccs3)NC2=O)cc1 | 2% | -59* | 50µM* | 40µM* | -34% | 25µM*
C=C(C)CC(C)(C)C | . | . | . | . | 13%[60.1 µM] | .
Cc1cc2nc(NC(=O)C3(C)CCN(C)C3)[nH]c2cc1C (stereo unspecified) | . | -2 | -2% | . | . | .
O=[N+]([O-])c1cc2oc3c(c2c(C=NCc2ccncc2)c1O)CCCC3 | 18µM* | -81* | ? | ? | ? | ?
CC1(C(=O)Nc2cccc3ccccc23)CCN1C(=O)C1(c2ccccc2)CCCC1 (stereo unspecified) | . | 16 | -7% | . | . | .
O=C1C(Nc2ccccc2)=CC(=O)c2ncccc21 | . | . | . | . | -10%[12 µM] | .
Cc1ccc(NC(=O)CN2C(=O)N/C(=C/c3cc(C)n(-c4cccc(C(=O)O)c4)c3C)C2=O)cc1 | 10µM* | ? | ? | 45µM* | ? | 20µM*
C=CCN(CC=C)C(=S)NC(=O)c1ccc(C)c(Br)c1 | 2% | -6 | -10% | -7% | -13% | -17%
O=C(C[n+]1ccccc1)Nc1c(Cl)cc(Cl)cc1Cl | 8.9µM* | 13 | -2% | 23% | -11% | -12%
O=C(COc1ccc2c3c(c(=O)oc2c1)CCC3)Nc1ccc(CCO)cc1 | ? | 0 | -15%[11.6 µM] | ? | -3% | 50µM*
COc1ccc(-n2c(=O)c(-c3ccc(Cl)cc3)nc3cnc(N(C)C)nc32)cc1 | . | . | . | . | -6%[60.1 µM] | .
Cn1c(SCC(=O)NCC2CCCO2)nnc1-c1ccc(Cl)cc1 (stereo unspecified) | . | 5 | -5% | ? | -3% | -2%
O=C(COc1ncnc2sccc12)N1CCN(C(=O)c2ccco2)CC1 | 40µM* | ? | ? | 20µM* | ? | ?
OCCN1CCN(c2cc(-c3ccccc3)c3ccccc3n2)CC1 | -6% | -5 | 79µM* | -7% | -12% | -18%
Cc1sc2nc(SCC(=O)N3CCOCC3)[nH]c(=O)c2c1-c1ccccc1 | 4% | -20 | -19% | -1% | -8% | -12%
O=C(OCc1cc(=O)n2nc(-c3cccs3)sc2n1)c1cccc(F)c1 | 18µM* | . | . | ? | -3% | ?
Cc1ccc(OCCCSc2nc(-c3ccc(C(C)(C)C)cc3)nc3cc(=O)[nH]n23)cc1C | ? | . | . | 1% | -20% | 45µM*
C=CCc1ccccc1OCCSc1nc(-c2cccs2)nc2cc(=O)[nH]n12 | 25µM* | . | . | ? | ? | 79µM*
Cc1cccc(NC(=O)c2c(N)sc3c2CCC(C)C3)c1 (stereo unspecified) | 0% | . | . | ? | -11% | 2%
CC(C)CN1C(=O)c2ccc(C(=O)Nc3ccc(O)cc3C(=O)O)cc2C1=O | 16% | 1 | -22% | 112% | -6% | -8%
NC(=O)NC(=O)COC(=O)c1ccc2noc(-c3ccccc3)c2c1 | 2% | -7 | 24% | 63% | -9% | -6%
CC1(N(O)C=C2C=CC(=O)C=C2)CCCCC1=O (stereo unspecified) | 34% | 2 | 9% | 33% | 7% | 19%
N#CC1C(=O)NC(=O)C(C#N)C12CCCC2 (stereo unspecified) | . | -51* | 1%[57.1 µM] | . | . | .
CCCCNc1nc(=S)[nH]c2cc(OC)c(OC)cc12 | 89µM* | 0 | -24% | 5% | -3% | -5%
SMILES | POLB inh | PI5P4Ka inh | WRN helicase inh | Pol iota inh | Pol kappa inh | POLH inh
O=C(O)c1ccc(/C=N/NC(=O)c2cc3c(ccc4ccccc43)o2)cc1 | 40µM* | -19 | 3% | ? | -34% | ?
C[C@H](NC(=O)C1CCN(S(=O)(=O)c2ccccc2)CC1)C(=O)NCc1cccnc1 | . | 5 | 4% | . | . | 0%
COc1cccc(C2Nc3ccc4ccccc4c3C3=C2C(=O)CCC3)c1O (stereo unspecified) | 89µM* | -14 | 11% | 155% | 1% | -12%
CCOc1ccc2nc(N3C(=O)C(O)=C(C(=O)c4ccco4)C3c3ccco3)sc2c1 (stereo unspecified) | . | ? | -5%[11.6 µM] | ? | -38% | ?
COC(=O)/C=C1\S/C(=N/NC(=O)c2ccccc2)NC1=O | 38% | -17 | 9% | 15% | 0% | -7%
O=C(Nc1ccc(-c2nc3ccccc3[nH]2)cc1)c1ccccc1NS(=O)(=O)c1ccc(F)cc1 | -24% | ? | -32%[57.1 µM] | ? | -40% | 28µM*
O=C(NCC(=O)N1CCN(S(=O)(=O)c2ccccc2F)CC1)c1ccc2c(c1)OCO2 | . | -7 | -2% | 7% | 8% | -15%
COC(=O)C(CO)Nc1ncnc2onc(-c3ccc(F)cc3)c12 (stereo unspecified) | 41% | 0 | -8% | 50% | -5% | -7%
COc1ccc(NC(=O)Nc2cc(C)cc(C)c2)cn1 | 7% | -4 | 1% | 5% | -6% | -13%
CCc1ccc(/C=C/C(=O)C2C(=O)c3ccccc3C2=O)cc1 | -13% | . | -17%[57.1 µM] | ? | -3% | 1%
COc1ccccc1OCCNC(=O)c1cccc(S(=O)(=O)NCc2ccccc2)c1 | . | 7 | -6% | 20% | 11% | -15%
COc1ccc(NC(=O)CSc2nc3n[nH]c(C)c3c(=N)n2-c2ccc(Cl)c(C)c2)cc1OC | 3.5µM* | 0 | -5% | 35% | 7% | 50µM*
O=C1[C@@H](Oc2ccccc2)[C@@H](c2ccncc2)N1c1ccncc1 | . | 2 | -1% | ? | -24% | -4%
CCCCCCCCCCCCCCOc1ccc(C(=O)O)o1 | . | . | . | . | 12µM* | .
COc1ccc2nc(N=Nc3ccc(O)c4ccccc34)sc2c1 | 45µM* | ? | -16% | -2% | -28% | ?
O=C(NC(NNc1ccc([N+](=O)[O-])cc1)(C(F)(F)F)C(F)(F)F)c1ccc(Cl)cc1 | -4% | -67* | -31% | 21% | -9% | -5%
COc1ccc(C2NC(=O)C(C#N)=C(S)N2c2ccccc2)cc1OC (stereo unspecified) | 10% | ? | -31% | 72% | 1% | -16%
CCOC(=O)CSC1=NC(=O)/C(=C/c2ccc(OC)cc2)S1 | 1% | -51* | 50µM* | 11% | -3% | -2%
O=C1C(Cl)=C(NCCN2CCOCC2)C(=O)c2ccccc21 | 0% | -2 | -7% | 11% | -2% | -6%
Cc1nc(SCC(=O)c2cccc([N+](=O)[O-])c2)n[nH]1 | 1% | -63* | ? | 7% | -13% | -21%
COc1ccccc1OCC(=O)Nc1cc(NC(=O)COc2ccccc2OC)cc(C(=O)O)c1 | -3% | -5 | -23% | 197% | -11% | -7%
COc1ccccc1CN1CCCC2(CCN(C(=O)c3ccco3)CC2)C1 | . | . | . | . | 6%[60.1 µM] | .
Cc1cc2c(c(=O)n1-c1ccccc1)C1O[C@](c3ccsc3)(Cc3ccccc31)O2 | 5µM* | . | . | . | . | .
